# Test system: DRIVER-selected RNA biosensor (aptazyme) pool
# Experiment: maximum fold change of ribozyme cleavage across biosensor pool versus no-compound control; higher = stronger biosensor response (ligand inhibits cleavage)
# Conditions: 10 µM
# Method: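 CleaveSeq: a pool of resynthesized hammerhead-ribozyme RNA biosensors (sTRSV scaffold with randomized loops, 1,730 sequences) was T7-transcribed at 37 °C for 15-30 min with a single compound at 10 µM. Cleaved and uncleaved products were counted by NGS, and fold change of cleavage was computed against the DMSO-only condition. The value is the maximum fold change of cleavage over all biosensors in the pool. About 255 compounds were tested individually.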
row,Structure (SMILES),maximum fold change
1,O=Cc1cn(Cc2ccc(F)cc2Cl)c2ccccc12,3
2,O=C(Cn1cnc2sc3c(c2c1=O)CCCC3)NCCCC(=O)N1CCC2(CC1)OCCO2,2.67
3,Cc1ccc(CNC(=O)CN2CC(c3ccccc3)CC2=O)cc1 (centres undefined),3.05
4,CN1CCN(Cc2csc3c2CCCC3)CC1,3.66
